# Active and inactive are the calls of the source. The calls were made as follows: active = hit-call score of the fitted dose curve at least 0.9, where 1 is the maximum; inactive = score below 0.9.
# Read-out: Monokine induced gamma interferon (MIG), CXCL9 (gene 4283)
# Test: BSK_3C_MIG: BioMAP Diversity Plus: 3C Assay for Monokine induced gamma interferon (MIG) Biomarker Activity (AID 2283021);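 as to AC50: MIG protein level measured by immunoassay in the treated endothelial cultures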
# Conditions: primary human endothelial cells (HUVEC); actives raise or lower the signal
# Summary of the method: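 Endothelial primary cells (human umbilical vein) are dosed with test chemical in the 3C system. MIG levels are measured by ELISA at 24 h and fitted in both directions relative to DMSO.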
SMILES,outcome,AC50
CC(C)Nc1nc(Cl)nc(NC(C)C)n1,inactive,–
OC(c1ccc(Cl)cc1)(c1ccc(Cl)cc1)C(Cl)(Cl)Cl,–,30.3 µM (active)
CNC(=O)N(C)c1nnc(C(C)(C)C)s1,inactive,–
Cn1c(-c2ccccc2)cc(-c2ccccc2)[n+]1C,inactive,–
CC1(C)C(C(=O)OC(C#N)c2cccc(Oc3ccccc3)c2)C1(C)C (configuration not stated),inactive,–
CCC(C)n1c(=O)[nH]c(C)c(Br)c1=O (configuration not stated),inactive,–
COCC(=O)N(c1c(C)cccc1C)C(C)C(=O)OC (configuration not stated),inactive,–
CSC(=O)c1c(C(F)F)nc(C(F)(F)F)c(C(=O)SC)c1CC(C)C,inactive,–
COP(=S)(OC)SCn1nnc2ccccc2c1=O,inactive,–
CCOc1nc(F)cc2nc(S(=O)(=O)Nc3c(Cl)cccc3Cl)nn12,inactive,–
COC(=O)NS(=O)(=O)c1ccc(N)cc1,inactive,–
Cc1ccc(N=CN(C)C=Nc2ccc(C)cc2C)c(C)c1,–,34.5 µM (active)
Clc1cccc(C(Cl)(Cl)Cl)n1,inactive,–
O=C(O)c1c(Cl)ccc2cc(Cl)cnc12,inactive,–
CC(C)(C)C(=O)C(Oc1ccc(Cl)cc1)n1cncn1 (configuration not stated),inactive,–
CN=C=S,inactive,–
CCOP(=S)(OCC)Oc1nc(Cl)n(C(C)C)n1,inactive,–
Nc1cnn(-c2ccccc2)c(=O)c1Cl,inactive,–

SMILES,outcome,AC50
CC1(C)CON(Cc2ccccc2Cl)C1=O,inactive,–
CCCC(=NOCC)C1=C(O)CC(CC(C)SCC)CC1=O (configuration not stated),inactive,–
CO/N=C(/C1=NOCCO1)c1ccccc1Oc1ncnc(Oc2ccccc2Cl)c1F,inactive,–
CC1(C)CCC(=Cc2ccc(Cl)cc2)C1(O)Cn1cncn1 (configuration not stated),inactive,–
Cc1cc(C)nc(Nc2ccccc2)n1,inactive,–
N#Cc1c[nH]cc1-c1cccc2c1OC(F)(F)O2,inactive,–
COc1cc(Cl)c(OC)cc1Cl,inactive,–
CC(C)NC(=O)N1CC(=O)N(c2cc(Cl)cc(Cl)c2)C1=O,inactive,–
CCCCC(C#N)(Cn1cncn1)c1ccc(Cl)cc1 (configuration not stated),inactive,–
CC(C)C1(C)N=C(c2ncccc2C(=O)O)NC1=O (configuration not stated),inactive,–
CC1(C)C(C=C(Cl)Cl)C1C(=O)OC(C#N)c1cccc(Oc2ccccc2)c1 (configuration not stated),inactive,–
CCCCC(O)(Cn1cncn1)c1ccc(Cl)cc1Cl (configuration not stated),inactive,–
Cc1nc(N(C)C)nc(OC(=O)N(C)C)c1C,inactive,–
Clc1nc(Cl)nc(Nc2ccccc2Cl)n1,inactive,–
COC(=O)N(C(=O)N1CO[C@@]2(C(=O)OC)Cc3cc(Cl)ccc3C2=N1)c1ccc(OC(F)(F)F)cc1,inactive,–
Nc1c(Cl)c(F)nc(OCC(=O)O)c1Cl,inactive,–
CCOP(=O)(OCC)Oc1nc(Cl)c(Cl)cc1Cl,inactive,–
COc1ccc(-c2ccccc2)cc1NNC(=O)OC(C)C,inactive,–

# Read-out: not listed separately
# Test: BSK_3C_SRB: Viability Assessment in the BioMAP Diversity Plus: 3C Assay (AID 2283023);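 also: fitted both ways against DMSO so a hit may be signal rise or drop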
# Conditions: primary human endothelial cells (HUVEC)
# Summary of the method: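 Cytotoxicity readout in parallel HUVEC 3C cultures: after 24 h compound exposure, cells fixed with 10% TCA, stained with 0.1% SRB and read at 560 nm. Gain or loss relative to DMSO fitted.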
SMILES,outcome,AC50
CC(C)Nc1nc(Cl)nc(NC(C)C)n1,inactive,–
OC(c1ccc(Cl)cc1)(c1ccc(Cl)cc1)C(Cl)(Cl)Cl,–,21.2 µM (active)
CNC(=O)N(C)c1nnc(C(C)(C)C)s1,inactive,–
Cn1c(-c2ccccc2)cc(-c2ccccc2)[n+]1C,inactive,–
CC1(C)C(C(=O)OC(C#N)c2cccc(Oc3ccccc3)c2)C1(C)C (configuration not stated),–,10.1 µM (active)
CCC(C)n1c(=O)[nH]c(C)c(Br)c1=O (configuration not stated),inactive,–
COCC(=O)N(c1c(C)cccc1C)C(C)C(=O)OC (configuration not stated),inactive,–
CSC(=O)c1c(C(F)F)nc(C(F)(F)F)c(C(=O)SC)c1CC(C)C,–,14.6 µM (active)
COP(=S)(OC)SCn1nnc2ccccc2c1=O,inactive,–
CCOc1nc(F)cc2nc(S(=O)(=O)Nc3c(Cl)cccc3Cl)nn12,inactive,–
COC(=O)NS(=O)(=O)c1ccc(N)cc1,inactive,–
Cc1ccc(N=CN(C)C=Nc2ccc(C)cc2C)c(C)c1,–,32.4 µM (active)
Clc1cccc(C(Cl)(Cl)Cl)n1,inactive,–
O=C(O)c1c(Cl)ccc2cc(Cl)cnc12,inactive,–
CC(C)(C)C(=O)C(Oc1ccc(Cl)cc1)n1cncn1 (configuration not stated),inactive,–
CN=C=S,inactive,–
CCOP(=S)(OCC)Oc1nc(Cl)n(C(C)C)n1,inactive,–
Nc1cnn(-c2ccccc2)c(=O)c1Cl,inactive,–

SMILES,outcome,AC50
CC1(C)CON(Cc2ccccc2Cl)C1=O,inactive,–
CCCC(=NOCC)C1=C(O)CC(CC(C)SCC)CC1=O (configuration not stated),inactive,–
CO/N=C(/C1=NOCCO1)c1ccccc1Oc1ncnc(Oc2ccccc2Cl)c1F,–,13.4 µM (active)
CC1(C)CCC(=Cc2ccc(Cl)cc2)C1(O)Cn1cncn1 (configuration not stated),inactive,–
Cc1cc(C)nc(Nc2ccccc2)n1,inactive,–
N#Cc1c[nH]cc1-c1cccc2c1OC(F)(F)O2,–,11.6 µM (active)
COc1cc(Cl)c(OC)cc1Cl,inactive,–
CC(C)NC(=O)N1CC(=O)N(c2cc(Cl)cc(Cl)c2)C1=O,inactive,–
CCCCC(C#N)(Cn1cncn1)c1ccc(Cl)cc1 (configuration not stated),inactive,–
CC(C)C1(C)N=C(c2ncccc2C(=O)O)NC1=O (configuration not stated),inactive,–
CC1(C)C(C=C(Cl)Cl)C1C(=O)OC(C#N)c1cccc(Oc2ccccc2)c1 (configuration not stated),–,8.06 µM (active)
CCCCC(O)(Cn1cncn1)c1ccc(Cl)cc1Cl (configuration not stated),inactive,–
Cc1nc(N(C)C)nc(OC(=O)N(C)C)c1C,inactive,–
Clc1nc(Cl)nc(Nc2ccccc2Cl)n1,inactive,–
COC(=O)N(C(=O)N1CO[C@@]2(C(=O)OC)Cc3cc(Cl)ccc3C2=N1)c1ccc(OC(F)(F)F)cc1,–,3.97 µM (active)
Nc1c(Cl)c(F)nc(OCC(=O)O)c1Cl,inactive,–
CCOP(=O)(OCC)Oc1nc(Cl)c(Cl)cc1Cl,–,28.8 µM (active)
COc1ccc(-c2ccccc2)cc1NNC(=O)OC(C)C,inactive,–
